Screening results deposited in PubChem by several laboratories.
697 NFkB inh – lowers PMA/ionomycin-induced NF-kB signal in 697 B cells. 697 B-cell NF-kB luciferase reporter, 16 h. inhibition, % at 4 µM. 330,000 compounds, 0.33% hits. AID 435022; in the data active = inhibition above about 35%
Calb FLC – affects C. albicans growth with fluconazole; C. albicans CaCi-2 (fluconazole-resistant clinical isolate) + fluconazole, Alamar Blue growth, 48 h; 300,000 compounds, 0.57% hits; growth inhibition, % (test concentration not listed); AID 1979;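 active = growth inhibition above about 58% in most replicates, limit read from the data, passing the limit was not always enough; inconclusive = exactly half the replicates above a set limit; inactive = most replicates below a set limit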;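 note: all wells also contain fluconazole at 8 µg/ml as a sub-toxic cotreatment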
Beta cell apopt – blocks beta cell apoptosis; INS-1E cytokine-induced death, ATP luminescence, 48 h; percent of positive-control rescue, neutral wells zero; 300,000 compounds, 0.8% hits; protection from apoptosis, % (concentration not given with the values); AID 435005;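 active = Every replicate reaches about 75%, or at least half do and their mean reaches it too, limit read from the data; inconclusive = At least half of replicates reach the limit but their mean does not; inactive = Under half of replicates reach the limit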;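 note: higher means more ATP so stronger rescue from cytokine killing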
Jurkat NFkB inh – lowers PMA/ionomycin-induced NF-kB signal in Jurkat cells; PMA/ionomycin-induced NF-kB luciferase reporter, luminescence; inhibition, % at 4 µM; 330,000 compounds, 0.53% hits; in the data active = inhibition above about 50%
Shn3 inh set2 – reduces Shn3 3'UTR luciferase signal in osteoblasts; inhibition, % at 12.5 µM; Clone20 osteoblast Shn3 3'UTR firefly luciferase, 24 h; AID 588674; 360,000 compounds, 0.52% hits;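 active = mean inhibition of at least 75% with every replicate also reaching 75%; inconclusive = mean inhibition at least 75% but some replicate below; inactive = mean inhibition below 75%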
Jurkat NFkB conf – inhibitors of the PMA/ionomycin-induced NF-kB reporter in Jurkat cells, retest; inhibition, % at 4 µM; shares compounds with Jurkat NFkB inh; 2,700 compounds, 27% hits; Jurkat NF-kB luciferase, 16 h; AID 435020;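 active = inhibition reaching about 45% at 4 µM in either replicate, limit read from the data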
697 NFkB conf – lowers PMA/ionomycin-induced NF-kB signal in 697 B cells | shares compounds with 697 NFkB inh | 697 B-cell NF-kB luciferase, 16 h | inhibition, % at 4 µM | 2,000 compounds, 35% hits; in the data active = inhibition mostly above about 28%, no sharp cut-off; inactive = mostly below about 22%
Hits are given with their value; i = inactive; ? = inconclusive; nt = no result given. Rows were chosen to be rich in hits. Some 2% of all compounds tested hit in one or more screens of this group.

SMILES | 697 NFkB inh | Calb FLC | Beta cell apopt | Jurkat NFkB inh | Shn3 inh set2 | Jurkat NFkB conf | 697 NFkB conf
CN(C(=O)OC(C)(C)C)c1ccc(-c2nc3ccccc3s2)cc1 | 66 | i | i | 69 | i | 90 | 48
COC(=O)c1ccc(-c2nc3cc(Cl)c(N)cc3s2)cc1 | i | i | i | i | i | nt | i
COc1ccc(NC(=O)/C(Cl)=C(/Cl)S(=O)Cc2ccccc2Cl)cn1 (stereo unspecified) | i | nt | nt | 100 | nt | 98 | i
CN(C)CCn1c2ccccc2c2nc3ccc([N+](=O)[O-])cc3cc21 | i | i | i | 60.1 | i | i | i
CCCCCCCCCCOC(=O)Cn1c(COc2ccccc2OC)[n+](C)c2ccccc21 | 39 | i | 107 | 57 | 89 | 60 | 53
Cc1ccc(OCc2nc(-c3cccs3)no2)c([N+](=O)[O-])c1 | i | i | i | i | i | i | i
COc1ccc(-n2ncc3c(N4CCC(C)CC4)ncnc32)cc1 | i | i | i | i | i | i | i
CCOC(=O)c1c(C)[nH]c(C(=O)CSc2ccccc2)c1C | i | i | i | i | i | i | i
CCOc1ccc(-c2cc(CCCC(=O)Nc3cccc(OC)c3)no2)cc1 | 48.3 | i | i | 55.7 | i | 60.6 | 48.2
CC(C)(C)c1ccc(/C=C2\SC(=O)N(CCNC(=O)c3cccc(S(=O)(=O)N4CCOCC4)c3)C2=O)cc1 | i | i | nt | i | i | nt | i
COc1ccc(C2=Nn3c(nnc3-c3ccccc3F)SC2)cc1OC1CCCC1 | i | nt | i | i | i | nt | i
COc1ccc(-c2nnc(SCC(C)C)o2)cc1 | i | i | i | i | i | i | nt
COc1cccc(-c2cc3onc(-c4ccccc4)c3c(=O)n2C)c1 | i | nt | i | i | i | i | i
O=C(Nc1cccc(F)c1)N1CCc2nc(NCc3cccc(Oc4ccccc4)c3)ncc2C1 | nt | nt | nt | nt | i | nt | nt
COc1cc(SC)ccc1C(=O)Nc1ccc(C)cc1 | i | i | i | i | i | i | nt
O=C1C=CC(O)(c2cc(=O)c3c(O)cc(O)cc3o2)C=C1 | i | i | 111 | 89 | 97 | 71 | i
Nc1nnc(SCC(=O)Nc2ccccc2N2CCOCC2)s1 | i | i | i | i | i | nt | nt
COc1ccc(Cn2c(C3CC3)nc3ccc(NC(=O)C4CC4)cc3c2=O)cc1 | i | i | i | i | i | i | i
O=C(Cc1nc(=O)c2ccccc2s1)Nc1ccccc1 | i | i | i | i | i | i | i
COc1ccccc1OCC(=O)Nc1nc2c(s1)CCCC2 | i | i | nt | i | i | nt | i
O=C(Nc1cccc(C(=O)NC2CC2)c1)c1ccccc1 | nt | nt | nt | nt | i | nt | nt
C[C@@H]1CN([C@@H](C)CO)C(=O)CCCn2nncc2CO[C@H]1CN(C)Cc1cccc2c1OCCCO2 | nt | nt | nt | nt | i | nt | nt
O=C(Oc1ccc2ccccc2c1Cl)N1CCCCCC1 | i | i | i | i | i | i | i
O=C(NCCc1ccccc1F)c1ccc2c(c1)OCCO2 | 55.4 | i | i | 76.3 | ? | 81.8 | 39.2
Cc1ccn2c(C(=O)c3ccc(Cl)cc3)cnc2c1 | i | i | i | i | i | nt | i
SMILES | 697 NFkB inh | Calb FLC | Beta cell apopt | Jurkat NFkB inh | Shn3 inh set2 | Jurkat NFkB conf | 697 NFkB conf
Cc1ccc(N=Cc2sc(O)c3ccccc23)cc1 | i | i | i | i | i | i | i
CCc1ccc(-c2nc(-c3ccncc3)no2)cc1 | i | nt | i | i | i | nt | i
O=C(N/N=C/c1sc(N2CCOCC2)nc1-c1ccccc1)c1ccccc1O | i | i | i | i | i | nt | nt
O=C(CCl)N=c1sccn1Cc1ccc(Cl)cc1Cl | 98 | i | i | 97 | i | 69 | 102
COc1ccc(C)cc1NS(=O)(=O)c1ccc(-c2cnc(C3CC3)o2)cc1 | i | i | nt | 65.6 | 89.6 | 68.3 | i
CC[C@@]1(O)C(=O)OCc2c1cc1n(c2=O)Cc2cc3c(CN(C)C)c(O)ccc3nc2-1 | i | nt | i | 73.0 | i | 95.0 | i
Cc1ccc(NC(=O)C[n+]2cc(-c3ccc(C)cc3)n3c2CCC3)cc1 | i | i | i | i | i | nt | nt
CC1(c2ccc3ccccc3c2)NC(=O)N(CC(=O)N2CCN(Cc3ccc(C#N)cc3)CC2)C1=O (stereo unspecified) | 48 | nt | nt | 58 | 88 | 68 | 103
N=c1cc(C2(O)CCCCC2)n2c(nc3ccccc32)s1 | i | i | i | i | i | i | i
CC(C)(O)c1[nH]c2ccc(C#N)cc2c1C(C)(C)O | 59.0 | i | i | 62.9 | nt | 88.1 | 59.8
Cn1c(=N)n(CC(=O)c2ccccc2)c2ccccc21 | i | i | nt | i | i | nt | i
CC1CCc2nc(NC(=O)c3ccco3)sc2C1 (stereo unspecified) | i | i | i | i | i | nt | i
Cc1ccc(CC(=O)Nc2nc3c(s2)CCCC3)cc1 | i | i | i | i | i | nt | i
CCN1C(=O)[C@@H]2Cc3c([nH]c4ccccc34)C(c3ccc(OC)cc3)N2C1=S (stereo partly specified) | i | i | i | i | i | nt | i
Cc1ccccc1OCC1Cn2c(nc3c2c(=O)n(C)c(=O)n3C)O1 (stereo unspecified) | i | i | i | i | i | nt | nt
Cc1ccc(-c2nc(N/N=C/c3cccc([N+](=O)[O-])c3)c3ccccc3n2)cc1 | i | i | i | i | i | nt | nt
O=C(Nc1ccc(-c2nc3ccccc3s2)c(O)c1)C1=COCCO1 | i | i | i | i | i | i | i
COC(=O)C1CN(S(=O)(=O)c2cc(OC)ccc2OC)CCS1 (stereo unspecified) | i | i | i | i | i | nt | nt
Cc1ccoc1C(=O)Nc1ccc2ccccc2c1 | i | i | i | i | i | i | i
Cc1ccc(NC(=O)c2noc3c2CCCCC3)cc1C | i | i | i | i | i | i | i
CCOC(=O)c1sc2nc3c(cc2c1N)COC(C(C)C)C3 (stereo unspecified) | i | i | i | i | i | i | i
O=C(Nc1ccc(S(=O)(=O)Nc2ccc(F)cc2)cc1)c1ccc(CN2CCOCC2)cc1 | 47 | i | i | 63 | i | 63 | i
Cc1ccc(NC(=S)c2nc3ccccc3s2)cc1 | i | i | i | i | i | nt | i
COc1cc([N+](=O)[O-])cc(/C=N/NC(=O)c2ccc(NC(=O)c3ccc(C)cc3)cc2)c1O | 81.2 | 101.8 | nt | 86.2 | i | 54.7 | 77.2
CCn1c(-c2ccc(N)cc2)nc2ccccc21 | i | i | i | i | i | nt | nt
O=C(Nc1nc2ccccc2[nH]1)c1ccccc1 | i | i | i | i | i | i | i
O=C(Nc1ccc([N+](=O)[O-])cc1)C(=O)Nc1cccc(C(=O)O)c1 | 46.2 | i | i | 56.0 | 85.8 | 66.9 | 22.6
